Reference: PubChem BioAssay (EPA / NIEHS)
Records with an inconclusive call do not appear. Active and inactive are the calls of the source. How the source made its calls, unless noted: active means hit-call score of the fitted dose curve at least 0.9, where 1 is the maximum; inactive means score below 0.9.

What was measured:
[1] = biological target: Bile acid receptor (Homo sapiens) (UniProt Q96RI1); assay: ATG_FXR_TRANS: Attagene TRANS-FACTORIAL HepG2 Assay for Farnesoid X Receptor (FXR) (AID 2282979; active means hit-call score of the fitted dose curve at least 0.9, where 1 is the maximum;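 further: hits raise reporter mRNA above DMSO so AC50 marks FXR activation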); conditions: HepG2 Attagene TRANS FXR-GAL4 reporter transcription
How it was run: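 Transient transfection of HepG2 with multiplexed GAL4-UAS reporter units; exogenous FXR-GAL4 chimera. Dose 24 h → TriZol RNA → oligo(dT) RT → PCR, 6-FAM primer extension, HpaI cut → CE. Gain vs DMSO.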

[2] = ATG_M_06_TRANS: Attagene TRANS-FACTORIAL HepG2 Assay for M06 Transcription Factor (Internal Marker) (AID 2282983; active means hit-call score of the fitted dose curve at least 0.9, where 1 is the maximum); conditions: HepG2 Attagene TRANS M06 internal marker reporter
How it was run: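 Background control endpoint: reporter mRNA from transiently transfected HepG2 after 24 h dosing, detected by RT-PCR with capillary electrophoresis fluorescence. Analysed for gain versus DMSO.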

[3] = ATG_M_32_TRANS: Attagene TRANS-FACTORIAL HepG2 Assay for M32 Transcription Factor (Internal Marker) (AID 2282984; active means hit-call score of the fitted dose curve at least 0.9, where 1 is the maximum); conditions: HepG2 Attagene TRANS M32 internal marker reporter
How it was run: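 Cell-based TRANS-format assay in HepG2: exogenous chimeric GAL4 reporter units transiently expressed, compounds applied 24 h. Reporter mRNA detected by RT-PCR plus capillary electrophoresis; this readout is an internal background marker.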

[4] = biological target: Nuclear receptor subfamily 4 group A member 2 (Homo sapiens) (UniProt P43354); assay: ATG_NURR1_TRANS: Attagene TRANS-FACTORIAL HepG2 Assay for human Nuclear Receptor Related Protein 1 (NURR1) (AID 2282985; active means hit-call score of the fitted dose curve at least 0.9, where 1 is the maximum); conditions: HepG2 Attagene TRANS reporter, mRNA readout
How it was run: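 Measures transcriptional activation by an exogenous NR-Gal4 chimera in transfected HepG2 liver cells. After 24 h, reporter RNA is reverse-transcribed, amplified and resolved by capillary electrophoresis; DMSO defines baseline.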

[5] = biological target: Transcriptional activator Myb (Homo sapiens) (UniProt P10242); assay: ATG_Myb_CIS: Attagene CIS-FACTORIAL HepG2 Assay for human Myeloblastosis (Myb) Proto-Oncogene Transcription Factor (AID 2282986); conditions: HepG2 Attagene CIS-FACTORIAL Myb reporter transcription; actives raise or lower the signal
How it was run: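 Reporter transcript levels, quantified by fluorescent RT-PCR and capillary electrophoresis, serve as the read-out. Transfected HepG2 cells carrying cis-promoter reporter units are dosed for 24 hours, and curves are fitted bidirectionally against DMSO controls.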

[6] = biological target: Nuclear respiratory factor 1 (Homo sapiens) (UniProt Q16656); assay: ATG_NRF1_CIS: Attagene CIS-FACTORIAL HepG2 Assay for human Nuclear Respiratory Factor 1 (NRF1) Orphan Gene (AID 2282987); conditions: HepG2 NRF1 cis-element reporter, Attagene multiplex; actives raise or lower the signal
How it was run: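 Multiplexed cis-reporter assay, HepG2 cells, 24 h treatment. Total RNA → oligo(dT) RT → PCR with reporter-specific primers → 6-FAM primer extension → HpaI cut → CE. Bidirectional fit vs DMSO.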

[7] = ATG_NFI_CIS: Attagene CIS-FACTORIAL HepG2 Assay for human Nuclear Factor I (NFI) (AID 2282989); conditions: HepG2 cis-regulatory reporter, NFI response element transcription; actives raise or lower the signal
How it was run: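 HepG2 cells transiently transfected with cis-element-driven multiplexed reporter transcription units, dosed for 24 h. Reporter mRNA quantified by RT-PCR, fluorescent labelling, HpaI digestion and capillary electrophoresis; bidirectional fit versus DMSO baseline.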

[8] = biological target: Myc proto-oncogene protein (Homo sapiens) (UniProt P01106); assay: ATG_Myc_CIS: Attagene CIS-FACTORIAL HepG2 Assay for human Myelocytomatosis (Myc) Proto-Oncogene Transcription Factor (AID 2282990); conditions: HepG2, Attagene cis-reporter transcription factor activity; actives raise or lower the signal
How it was run: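 HepG2, transient MRTU transfection (cis promoters, endogenous TFs); 24 h dosing; TriZol RNA → oligo(dT) RT → PCR → 6-FAM primer extension → HpaI cut → CE. Bidirectional fit vs DMSO.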

[9] = ATG_NF_kB_CIS: Attagene CIS-FACTORIAL HepG2 Assay for human Nuclear Factor Kappa B (NF-kB) (AID 2282991); conditions: HepG2 Attagene cis-factorial NF-kB reporter mRNA; actives raise or lower the signal
How it was run: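 Transient MRTU transfection of human HepG2 liver cells → 24 h chemical exposure → total RNA, oligo(dT) RT → PCR, 6-FAM primer extension, HpaI digest 2 h 37 C → CE fragment analysis. Bidirectional fitting, DMSO negative control.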

[10] = ATG_NRF2_ARE_CIS: Attagene CIS-FACTORIAL HepG2 Assay for human Nuclear Factor Erythroid 2 Related Factor 2 (NFR2) response to Antioxidant Response Elements (ARE) (AID 2282992); conditions: HepG2 Attagene ARE/NRF2 reporter, transcription factor activity; actives raise or lower the signal;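 on AC50: reporter mRNA level measured by RT-PCR and capillary electrophoresis fluorescence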
How it was run: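 Fluorescence intensity of reporter-specific cDNA fragments, separated by capillary electrophoresis, reflects mRNA induction in transfected HepG2 cells at 24 h. Activity is fitted bidirectionally, DMSO serving as baseline.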

[11] = ATG_Oct_MLP_CIS: Attagene CIS-FACTORIAL HepG2 Assay for human Octamer-Binding Transcription Factor (Oct) (AID 2282993); conditions: HepG2 Attagene cis-factorial Oct reporter, mRNA; actives raise or lower the signal
How it was run: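 HepG2 cells transiently transfected with cis-promoter-driven multiplexed reporter transcription units, dosed for 24 h. Reporter mRNA quantified by RT-PCR, fluorescent labelling, HpaI digestion and capillary electrophoresis; bidirectional fits versus DMSO baseline.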

[12] = biological target: Cellular tumor antigen p53 (Homo sapiens) (UniProt P04637); assay: ATG_p53_CIS: Attagene CIS-FACTORIAL HepG2 Assay for human p53 Transcription Factor (AID 2282994); conditions: HepG2 p53 cis-element reporter, Attagene mRNA; actives raise or lower the signal
How it was run: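 Transiently transfected HepG2 (multiple cis reporter transcription units); exposure 24 h; reporter RNA via RT-PCR, 6-FAM extension, 2 h HpaI digest at 37 C, CE detection; DMSO baseline.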

[13] = biological target: human Peroxisome Proliferator-activated Receptor alpha (PPARa), PPARA (gene 5465) (UniProt Q07869); assay: ATG_PPARa_TRANS: Attagene TRANS-FACTORIAL HepG2 Assay for human Peroxisome Proliferator-activated Receptor alpha (PPARa) (AID 2283001; active means hit-call score of the fitted dose curve at least 0.9, where 1 is the maximum)
How it was run: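 Transfected HepG2 cells treated with test chemical for 24 h. RNA isolated, reverse-transcribed with oligo(dT), PCR-amplified, FAM-labelled and HpaI-digested. Fragments sized by capillary electrophoresis; gain-of-signal fit relative to DMSO.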

[14] = BSK_3C_TissueFactor: BioMAP Diversity Plus: 3C Assay for Tissue Factor Biomarker Activity (AID 2282997); conditions: BioMAP 3C HUVEC, tissue factor biomarker readout; actives raise or lower the signal
How it was run: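 After a 24 h chemical exposure of primary human umbilical vein endothelial cells, Tissue Factor levels were quantified by ELISA.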

[15] = BSK_3C_VCAM1: BioMAP Diversity Plus: 3C Assay for Vascular cell adhesion molecule 1 (VCAM1) Biomarker Activity (AID 2282999); conditions: BioMAP 3C HUVEC, VCAM1 ELISA, cytokine-stimulated; actives raise or lower the signal
How it was run: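 Activity fitted in both directions relative to DMSO, with ELISA measurement of the surface marker on primary HUVEC (3C) at 24 h post-treatment; parallel SRB staining (0.1% SRB, TCA-fixed, 560 nm) flagged overt cytotoxicity.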

[16] = BSK_4H_Eotaxin3: BioMAP Diversity Plus: 4H Assay for Eotaxin 3 Biomarker Activity (AID 2283000); conditions: primary human endothelial cells (HUVEC); actives raise or lower the signal
How it was run: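 Chemicals were added to human umbilical vein endothelium cultures, and Eotaxin-3 was quantified by ELISA at 24 h. Values were derived by bidirectional fitting with DMSO serving as negative control and activity baseline.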

[17] = BSK_3C_uPAR: BioMAP Diversity Plus: 3C Assay for Urokinase-type plasminogen activator receptor (uPAR) Biomarker Activity (AID 2282998); conditions: BioMAP 3C HUVEC, uPAR biomarker ELISA; actives raise or lower the signal
How it was run: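 Human umbilical vein endothelial primary cells were exposed to test chemical for 24 h. Cell-surface uPAR was then quantified by ELISA, and responses were fitted bidirectionally against DMSO as negative control and baseline.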

[18] = biological target: Oxysterols receptor LXR-alpha (Homo sapiens) (UniProt Q13133); assay: ATG_LXRa_TRANS: Attagene TRANS-FACTORIAL HepG2 Assay for human Liver X Receptor alpha (LXRa) (AID 2282980; active means hit-call score of the fitted dose curve at least 0.9, where 1 is the maximum); conditions: HepG2 Attagene TRANS reporter, LXRa transactivation
How it was run: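 Transfect HepG2 with GAL4-UAS multiplex reporter constructs (TRANS format, chimeric receptor-GAL4); treat 24 h; extract RNA, reverse-transcribe, PCR-amplify, FAM-label, HpaI-digest; resolve fragments by capillary electrophoresis. Upward response vs DMSO.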

[19] = biological target: Hepatocyte nuclear factor 4-alpha (Homo sapiens) (UniProt P41235); assay: ATG_HNF4a_TRANS: Attagene TRANS-FACTORIAL HepG2 Assay for human Hepatocyte Nuclear Factor 4 alpha (HNF4a) (AID 2282982; active means hit-call score of the fitted dose curve at least 0.9, where 1 is the maximum); conditions: HepG2 HNF4a transactivation reporter, mRNA readout
How it was run: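 Multiplexed reporter assay: transfected HepG2, 24 h exposure, total RNA → oligo(dT) RT → PCR → 6-FAM extension → HpaI digest → CE fluorescence. DMSO = negative control.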

[20] = biological target: Oxysterols receptor LXR-beta (Homo sapiens) (UniProt P55055); assay: ATG_LXRb_TRANS: Attagene TRANS-FACTORIAL HepG2 Assay for human Liver X Receptor beta (LXRb) (AID 2282981; active means hit-call score of the fitted dose curve at least 0.9, where 1 is the maximum); conditions: HepG2 Attagene TRANS GAL4-LXRb reporter, mRNA
How it was run: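 After 24 h of chemical treatment, transfected HepG2 cells yield total RNA; reporter cDNA is PCR-amplified, FAM-labelled, HpaI-cut and run on capillary electrophoresis. Signal reflects chimeric LXRb-Gal4 activity on GAL4-UAS reporters.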

Measured: AC50

Chain of Nuclear receptor subfamily 4 group A member 2 (Homo sapiens) (P43354 whole entry, looked up, the tested form may be a part): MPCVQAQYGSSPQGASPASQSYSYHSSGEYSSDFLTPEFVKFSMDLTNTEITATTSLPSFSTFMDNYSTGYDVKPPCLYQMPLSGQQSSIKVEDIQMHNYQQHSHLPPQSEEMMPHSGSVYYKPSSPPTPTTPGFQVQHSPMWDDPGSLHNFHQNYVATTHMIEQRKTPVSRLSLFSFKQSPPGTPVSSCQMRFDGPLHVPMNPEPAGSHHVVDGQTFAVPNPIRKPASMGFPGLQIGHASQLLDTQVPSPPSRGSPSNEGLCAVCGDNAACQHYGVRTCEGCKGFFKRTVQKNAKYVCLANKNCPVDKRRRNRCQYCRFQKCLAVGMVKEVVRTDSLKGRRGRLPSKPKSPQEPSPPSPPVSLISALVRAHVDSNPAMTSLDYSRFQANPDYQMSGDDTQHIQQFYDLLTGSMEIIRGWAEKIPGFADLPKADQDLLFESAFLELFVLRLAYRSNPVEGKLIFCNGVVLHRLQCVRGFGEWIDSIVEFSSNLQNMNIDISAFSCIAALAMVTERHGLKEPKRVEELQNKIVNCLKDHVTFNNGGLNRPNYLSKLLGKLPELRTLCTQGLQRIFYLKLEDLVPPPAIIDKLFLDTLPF
Chain of Bile acid receptor (Homo sapiens) (Q96RI1 whole entry, looked up, the tested form may be a part): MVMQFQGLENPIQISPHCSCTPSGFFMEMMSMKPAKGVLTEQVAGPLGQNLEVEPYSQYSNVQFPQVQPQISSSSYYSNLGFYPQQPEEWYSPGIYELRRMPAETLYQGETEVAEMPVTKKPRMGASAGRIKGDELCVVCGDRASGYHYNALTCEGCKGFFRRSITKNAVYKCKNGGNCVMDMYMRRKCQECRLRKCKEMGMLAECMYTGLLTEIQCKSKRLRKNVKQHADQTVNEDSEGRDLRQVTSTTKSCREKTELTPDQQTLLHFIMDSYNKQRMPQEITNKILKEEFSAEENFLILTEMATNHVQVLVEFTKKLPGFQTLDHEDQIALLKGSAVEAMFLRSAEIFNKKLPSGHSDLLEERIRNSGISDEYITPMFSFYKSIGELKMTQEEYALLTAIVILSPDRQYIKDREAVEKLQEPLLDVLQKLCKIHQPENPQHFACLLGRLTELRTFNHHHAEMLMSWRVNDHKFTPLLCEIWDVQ
Chain of Transcriptional activator Myb (Homo sapiens) (P10242 whole entry, looked up): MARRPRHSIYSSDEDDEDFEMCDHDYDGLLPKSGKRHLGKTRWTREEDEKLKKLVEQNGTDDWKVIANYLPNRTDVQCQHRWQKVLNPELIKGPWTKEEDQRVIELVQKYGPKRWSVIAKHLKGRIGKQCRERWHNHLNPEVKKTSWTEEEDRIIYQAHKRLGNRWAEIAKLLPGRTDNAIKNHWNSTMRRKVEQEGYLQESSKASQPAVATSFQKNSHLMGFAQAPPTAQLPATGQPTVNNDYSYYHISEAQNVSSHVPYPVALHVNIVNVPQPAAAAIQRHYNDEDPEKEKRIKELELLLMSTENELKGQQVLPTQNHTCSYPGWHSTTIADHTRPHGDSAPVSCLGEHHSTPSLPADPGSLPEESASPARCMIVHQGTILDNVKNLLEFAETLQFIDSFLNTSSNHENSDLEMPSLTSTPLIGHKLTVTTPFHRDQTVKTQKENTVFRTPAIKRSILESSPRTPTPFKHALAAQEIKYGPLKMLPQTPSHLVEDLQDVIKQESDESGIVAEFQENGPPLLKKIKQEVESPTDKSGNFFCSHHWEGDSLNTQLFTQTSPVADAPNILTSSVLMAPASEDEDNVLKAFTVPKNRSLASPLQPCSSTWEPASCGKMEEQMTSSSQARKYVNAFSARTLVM
Chain of Cellular tumor antigen p53 (Homo sapiens) (P04637 whole entry, looked up): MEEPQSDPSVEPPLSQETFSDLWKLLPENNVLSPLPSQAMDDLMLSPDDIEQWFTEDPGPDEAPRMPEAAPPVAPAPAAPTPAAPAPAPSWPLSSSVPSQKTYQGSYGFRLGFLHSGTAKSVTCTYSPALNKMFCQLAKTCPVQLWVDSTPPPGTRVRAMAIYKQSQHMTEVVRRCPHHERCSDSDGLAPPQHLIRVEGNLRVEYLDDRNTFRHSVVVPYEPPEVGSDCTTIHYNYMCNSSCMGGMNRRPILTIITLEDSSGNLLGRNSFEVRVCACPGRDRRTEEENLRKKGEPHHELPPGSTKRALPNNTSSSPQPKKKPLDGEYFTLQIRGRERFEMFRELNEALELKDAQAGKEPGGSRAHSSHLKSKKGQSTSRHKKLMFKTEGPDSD
Chain of Oxysterols receptor LXR-alpha (Homo sapiens) (Q13133 whole entry, looked up, the tested form may be a part): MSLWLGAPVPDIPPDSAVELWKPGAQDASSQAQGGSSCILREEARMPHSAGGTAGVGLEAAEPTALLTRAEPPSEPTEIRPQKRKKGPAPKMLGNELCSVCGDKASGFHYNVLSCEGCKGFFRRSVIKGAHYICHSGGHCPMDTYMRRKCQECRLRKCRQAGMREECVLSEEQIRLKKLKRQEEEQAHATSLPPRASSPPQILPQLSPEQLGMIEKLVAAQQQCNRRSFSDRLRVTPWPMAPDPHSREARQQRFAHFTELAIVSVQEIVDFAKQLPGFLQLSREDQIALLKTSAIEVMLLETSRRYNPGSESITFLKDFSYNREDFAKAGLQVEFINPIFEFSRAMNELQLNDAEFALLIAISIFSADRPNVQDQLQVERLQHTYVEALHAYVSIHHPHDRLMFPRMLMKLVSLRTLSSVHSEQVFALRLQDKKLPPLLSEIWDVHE
Chain of Myc proto-oncogene protein (Homo sapiens) (P01106 whole entry, looked up): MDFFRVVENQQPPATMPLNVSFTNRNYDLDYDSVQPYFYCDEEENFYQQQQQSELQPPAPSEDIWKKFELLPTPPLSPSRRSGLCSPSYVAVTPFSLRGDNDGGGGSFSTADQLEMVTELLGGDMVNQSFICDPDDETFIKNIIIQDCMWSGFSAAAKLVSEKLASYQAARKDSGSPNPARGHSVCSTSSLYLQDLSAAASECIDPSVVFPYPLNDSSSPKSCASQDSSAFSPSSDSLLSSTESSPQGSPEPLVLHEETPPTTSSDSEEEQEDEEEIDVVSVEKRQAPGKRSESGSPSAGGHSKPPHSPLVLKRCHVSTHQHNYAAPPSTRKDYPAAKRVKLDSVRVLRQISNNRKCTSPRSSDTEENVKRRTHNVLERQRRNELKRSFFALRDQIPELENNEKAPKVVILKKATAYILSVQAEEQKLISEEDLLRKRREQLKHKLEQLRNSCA
Chain of Hepatocyte nuclear factor 4-alpha (Homo sapiens) (P41235 whole entry, looked up): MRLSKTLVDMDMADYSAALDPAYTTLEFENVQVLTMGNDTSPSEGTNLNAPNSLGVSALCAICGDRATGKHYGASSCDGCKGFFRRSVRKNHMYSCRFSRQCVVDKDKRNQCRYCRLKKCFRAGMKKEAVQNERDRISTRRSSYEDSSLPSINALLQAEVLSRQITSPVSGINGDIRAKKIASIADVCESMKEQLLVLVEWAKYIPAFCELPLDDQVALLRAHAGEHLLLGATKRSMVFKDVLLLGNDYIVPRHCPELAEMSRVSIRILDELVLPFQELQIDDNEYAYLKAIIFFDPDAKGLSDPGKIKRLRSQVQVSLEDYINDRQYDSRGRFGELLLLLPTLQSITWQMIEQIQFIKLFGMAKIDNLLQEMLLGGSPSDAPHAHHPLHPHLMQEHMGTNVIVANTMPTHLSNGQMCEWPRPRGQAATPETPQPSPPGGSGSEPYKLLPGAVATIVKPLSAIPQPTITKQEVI
Chain of human Peroxisome Proliferator-activated Receptor alpha (PPARa), PPARA (gene 5465) (Q07869 whole entry, looked up, the tested form may be a part): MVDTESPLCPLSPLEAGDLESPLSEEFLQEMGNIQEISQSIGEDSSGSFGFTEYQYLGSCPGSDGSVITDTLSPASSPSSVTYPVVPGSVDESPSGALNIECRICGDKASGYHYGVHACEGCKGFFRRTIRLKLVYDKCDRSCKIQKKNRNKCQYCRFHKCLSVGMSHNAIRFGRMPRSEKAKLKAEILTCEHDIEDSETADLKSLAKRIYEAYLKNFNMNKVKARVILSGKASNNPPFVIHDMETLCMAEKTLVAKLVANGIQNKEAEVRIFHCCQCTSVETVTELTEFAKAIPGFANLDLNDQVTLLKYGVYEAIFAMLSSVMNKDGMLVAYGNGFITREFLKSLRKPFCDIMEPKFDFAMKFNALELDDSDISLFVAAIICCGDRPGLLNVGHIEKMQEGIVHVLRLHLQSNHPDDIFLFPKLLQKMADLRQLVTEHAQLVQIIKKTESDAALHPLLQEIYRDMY
Chain of Nuclear respiratory factor 1 (Homo sapiens) (Q16656 whole entry, looked up): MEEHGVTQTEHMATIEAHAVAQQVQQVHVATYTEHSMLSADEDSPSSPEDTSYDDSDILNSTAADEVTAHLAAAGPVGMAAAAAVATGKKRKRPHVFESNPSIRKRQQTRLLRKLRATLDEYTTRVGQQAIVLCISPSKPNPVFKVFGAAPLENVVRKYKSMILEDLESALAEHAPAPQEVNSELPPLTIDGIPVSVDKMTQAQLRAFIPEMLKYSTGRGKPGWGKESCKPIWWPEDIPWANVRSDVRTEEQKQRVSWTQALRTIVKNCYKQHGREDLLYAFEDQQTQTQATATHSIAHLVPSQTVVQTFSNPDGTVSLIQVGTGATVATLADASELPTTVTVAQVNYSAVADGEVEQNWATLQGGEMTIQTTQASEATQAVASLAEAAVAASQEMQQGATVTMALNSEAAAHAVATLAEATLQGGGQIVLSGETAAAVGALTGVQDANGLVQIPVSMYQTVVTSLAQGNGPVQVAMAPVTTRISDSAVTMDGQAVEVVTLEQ
Chain of Oxysterols receptor LXR-beta (Homo sapiens) (P55055 whole entry, looked up, the tested form may be a part): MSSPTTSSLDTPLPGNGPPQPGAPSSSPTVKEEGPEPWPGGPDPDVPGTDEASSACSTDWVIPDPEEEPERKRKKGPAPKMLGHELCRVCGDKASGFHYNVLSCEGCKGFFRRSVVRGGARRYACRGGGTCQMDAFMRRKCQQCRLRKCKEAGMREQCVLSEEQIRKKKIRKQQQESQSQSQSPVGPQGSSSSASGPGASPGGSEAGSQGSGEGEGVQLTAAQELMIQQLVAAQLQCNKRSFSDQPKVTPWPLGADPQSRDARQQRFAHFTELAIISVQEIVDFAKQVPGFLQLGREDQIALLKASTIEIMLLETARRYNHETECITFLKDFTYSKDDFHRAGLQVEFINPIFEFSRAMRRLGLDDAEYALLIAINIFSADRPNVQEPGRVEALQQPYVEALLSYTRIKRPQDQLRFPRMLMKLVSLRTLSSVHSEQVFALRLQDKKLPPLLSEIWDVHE

CCCCc1ccc(O)cc1
active: [10] 66.7 µM
not listed: [14] | [15] | [16] | [17] | [18] | [19] | [20]
inactive: all other assays above

CC(=O)CCc1ccc2c(c1)OCO2
not listed: [7] | [14] | [15] | [16] | [17] | [18] | [19] | [20]
inactive: all other assays above

OCC(F)(F)OC(F)(F)C(F)(F)OC(F)(F)CO
not listed: [13] | [17] | [18] | [19] | [20]
inactive: all other assays above

N#Cc1cc([N+](=O)[O-])ccc1N
active: [10] 27.2 µM | [14] 0.706 µM | [16] 4.4 µM
not listed: [18] | [19] | [20]
inactive: all other assays above

Cc1ccc(N)cc1N
not listed: [3] | [17] | [18] | [19] | [20]
inactive: all other assays above

CC1(C)CN=C(NN=C(/C=C/c2ccc(C(F)(F)F)cc2)/C=C/c2ccc(C(F)(F)F)cc2)NC1
active: [10] 3.06 µM | [11] 20.8 µM
inactive: [1] | [4] | [5] | [8] | [9] | [12]

CCC(C)(C)c1ccc(O)cc1
active: [5] 46.1 µM | [10] 33.4 µM
not listed: [3] | [6] | [7] | [13] | [18] | [19] | [20]
inactive: all other assays above

CO/N=C(/C(=O)OC)c1ccccc1COc1ccccc1C
inactive: [1] | [2] | [3] | [5] | [6] | [7] | [8] | [9] | [12]
active: [10] 3.96 µM | [11] 21.9 µM

O=c1ssc(Cl)c1Cl
inactive: [18] | [19] | [2] | [3] | [5] | [7] | [12]
active: [6] 33.4 µM | [8] 33.4 µM | [9] 45 µM | [10] 1.08 µM | [11] 51.6 µM | [14] 5.68 µM | [15] 5.62 µM | [16] 4.22 µM

O=[N+]([O-])c1ccc(Cl)c(Cl)c1
active: [10] 100 µM
not listed: [3] | [4] | [12] | [13] | [18] | [19] | [20]
inactive: all other assays above

ClC1=C(Cl)C2(Cl)C3C(Cl)C(Cl)CC3C1(Cl)C2(Cl)Cl (stereo unspecified)
active: [1] 54.7 µM | [10] 14.8 µM | [14] 30.3 µM | [15] 28.6 µM | [16] 31 µM
not listed: [4] | [13] | [17] | [18] | [19] | [20]
inactive: all other assays above

FC(F)(F)c1ccc(Cl)cc1
not listed: [1] | [4] | [13] | [14] | [15] | [16] | [17] | [20]
inactive: all other assays above

CCOP(=S)(OCC)SCSCC
active: [10] 73 µM
not listed: [3] | [12] | [13] | [18] | [19] | [20]
inactive: all other assays above

OCC1CO1 (stereo unspecified)
not listed: [1] | [4] | [6] | [7] | [9] | [17] | [20]
inactive: all other assays above

Oc1ccccc1Br
not listed: [3] | [4] | [14] | [15] | [16] | [17] | [18] | [20]
inactive: all other assays above

NC(=O)C(F)(F)C(F)(F)F
not listed: [3] | [4] | [17] | [18] | [19] | [20]
inactive: all other assays above

ClC(Cl)c1ccccc1
not listed: [1] | [2] | [4] | [12] | [19]
inactive: all other assays above
